Source: ChEMBL document CHEMBL1157539, “Thousands of chemical starting points for antimalarial lead identification” (Nature, 2010)

Columns and labels:
Format in all cases: functional
Plasmodium falciparum [1] = assay: GSK_TCMDC: Inhibition of Plasmodium falciparum 3D7 in whole red blood cells, using parasite LDH activity as an index of growth. Test compounds present at 2uM
Plasmodium falciparum [2] = assay: GSK_TCMDC: Inhibition of Plasmodium falciparum Dd2 in whole red blood cells, using parasite LDH activity as an index of growth. Test compounds present at 2uM
HepG2 = assay: GSK_TCMDC: Percent inhibition of human HepG2 cell line. Test compounds present at 10uM.

SMILES	Inhibition (Plasmodium falciparum [1]) [%]	Inhibition (Plasmodium falciparum [2]) [%]	Inhibition (HepG2) [%]
O=C(Nc1nc2ccc(Cl)cc2s1)c1csnn1	96	99	15
COc1cc(Cc2cnc(N)nc2N)cc(OC)c1OCCCCCN1C(=O)c2ccccc2C1=O	97	4	5
Nc1ccc2[nH]cc(C3CCN(CC4CCN(C(=O)/C=C/c5ccc(Cl)c(Cl)c5)CC4)CC3)c2n1	99	97	53
CS(=O)(=O)N1CC2(CCN(CCC(NC(=O)Nc3ccccc3)c3ccc(Cl)c(Cl)c3)CC2)c2ccccc21 (stereo unspecified)	99	72	23
O=C(OCc1ccccc1)N1CCc2c([nH]c3ccccc23)C1CCC(F)(F)F (stereo unspecified)	94	81	0
O=C(C=Cc1ccc(Cl)c(Cl)c1)NCCCCCN1CCC(CCCNS(=O)(=O)c2ccc(Br)cc2)CC1	93	25	74
COc1ccc(-c2ccc(NC(=O)c3cccc(Cl)c3)cc2)cc1CN(C)CCO.O=C(O)C(F)(F)F	89	52	39
Cc1cc(NC(=O)Nc2ccc(Cl)cc2F)c2ccccc2n1	100	71	10
C#CC[C@@H](NC(N)=O)C(=O)O	97	0	1
O=C(/C=C/c1ccc(Cl)c(Cl)c1)N1CCC(CNCc2cccc3cc[nH]c23)CC1	85	14	1
COc1ccc(Nc2nccc(N3CCC(NC(=O)c4cc5ccccc5s4)C3)n2)cc1 (stereo unspecified)	99	86	1
Cc1ccc(CON2C(N)=NC(N)=NC23CCCCC3)c2ccccc12.Cl	98	56	57
CC(C)N1CCC(NCc2ccc(-c3ccc(Cl)cc3)cc2)CC1	99	48	50
CC(=O)Nc1nc(C(=O)Nc2ccc(-c3ccc(-c4nc5ccccc5[nH]4)cc3)cc2)cs1	100	53	38
Cl.Oc1cccc(Nc2ccnc3cc(-c4ccccn4)ccc23)c1	96	98	24
COc1ccc(F)cc1-c1ccccc1CNC(=O)CN(C)S(=O)(=O)c1cc(C)cc(Cl)c1C	92	73	0
CC(=O)Nc1ncc(C(=O)Nc2cccc(-c3ccc(-c4nc5ccccc5[nH]4)cc3)c2)s1	100	66	12
CCc1cc(I)c2c(c1)C(NCCCNc1cc(=O)c3ccccc3[nH]1)CCN2.CS(=O)(=O)O (stereo unspecified)	89	32	19
COc1cc(OC)c2c(C)cc(NCCCN3CCOCC3)nc2c1	99	3	6
FC(F)(F)c1ccc2[nH]c(-c3ccc(-c4cccc(CNCCN5CCNCC5)c4)s3)nc2c1.O=C(O)C(F)(F)F	91	39	22
Cc1ccc(NC(=O)c2cc([N+](=O)[O-])ccc2NCc2cccnc2)cc1Cl	86	58	9
COc1ccc(-c2nc3ccc(C)nc3nc2-c2ccc(OC)cc2)cc1	91	0	4
Cl.N#Cc1ccc2c(c1)CCN(CCC1CCC(NC(=O)/C=C/c3c[nH]c4ccc(F)cc34)CC1)CC2 (stereo unspecified)	100	83	18
O=C(O)C(F)(F)F.O=c1[nH]c2ccc(Nc3nccc(NCCc4ccccc4)n3)cc2[nH]1	100	6	0
COc1cc(NC(=O)/C=C/c2cc(F)cc(F)c2F)cc(OCCN2CCC(O)(c3ccccc3)CC2)c1.O=C(O)C(=O)O	100	82	54
Cc1ccc(Cn2nc(N3CCNCC3)ccc2=O)cc1NC(=O)Nc1ccc(-c2ccccc2)cc1.O=C(O)C(F)(F)F	94	20	46
COc1cc(NC(=O)c2ccc3c(=O)n(Cc4ccccc4)c(=S)[nH]c3c2)cc(OC)c1OC	94	47	6
